In test [1] the test system is MILI (PIWIL2) piRISC loaded with L1MC piRNA (26 nt). Kind of test: pre-steady-state target cleavage rate (min^-1); guide: L1MC piRNA 5'p-UAACUAAAUACUAUGCAAGCUGUAGG; higher = faster piRNA-guided slicing of the target. The procedure, abridged:
(§1)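 In Cleave-'n-Seq, a transcribed, DNA-blocked target RNA library (0.1 nM) was combined with 1 nM active affinity-purified piRISC bearing one synthetic guide, with or without 500 nM GTSF1 partner protein. Reactions ran in HEPES–potassium acetate buffer at 33 °C for 0–8 or 0–960 min. Uncleaved targets were sequenced and normalised to depth and to weakly complementary targets, three trials were pooled, and k3 was capped at 0.0001 min^-1. The pre-steady-state cleavage rate was obtained by fitting a burst-and-steady-state model.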

The test system of test [2] is EfPiwi piRISC loaded with L1MC piRNA (26 nt). The test is described as follows: pre-steady-state target cleavage rate (min^-1); auxiliary factor: none (no Gtsf1); guide: L1MC piRNA 5'p-UAACUAAAUACUAUGCAAGCUGUAGG; higher = faster piRNA-guided slicing of the target. The procedure, abridged:
as §1

For test [3] the test system is unchanged. The test is described as follows: pre-steady-state target cleavage rate (min^-1); auxiliary factor: 500 nM Ephydatia muelleri Gtsf1; guide: L1MC piRNA 5'p-UAACUAAAUACUAUGCAAGCUGUAGG; MIWI and MILI are mouse PIWI proteins and EfPiwi is from a freshwater sponge; tags in brackets are library labels; higher = faster piRNA-guided slicing of the target. The procedure, abridged:
as §1

Where [4] appears, read: auxiliary factor: 500 nM mouse GTSF1.
[5] abbreviates: auxiliary factor: none (no GTSF1).

± gives the standard deviation.

For UCCUGGAUCAGCUUGCAUAGUAUCUUAGUUA, the “pre-steady-state target cleavage rate” value in test [1] (setting [4]) was determined as 0.234 ± 0.021; in test [1] (setting [5]), 0.00648 ± 0.0025; in test [2], 0.0132 ± 0.0071; in test [3], 0.0248 ± 0.0072.

Consider UCCUGGAUGAGCUUGCAAAGUAUAUAGUUA, for which the results for the “pre-steady-state target cleavage rate” value in test [1] (setting [4]), in test [1] (setting [5]) and in test [2] were 0.148 ± 0.02, 0.00576 ± 0.0029 and below 0.0001, respectively.

UCCUGCUACAGCUUGGAUAGUAUUUACAAA: the “pre-steady-state target cleavage rate” value in test [2] is below 0.0001; in test [3] it was 0.00306 ± 0.0026.

On to UCCUGGAUGUCCAUGCAUAGUAUAUAGUUA, for which the “pre-steady-state target cleavage rate” value in test [1] (setting [4]) is 0.0181 ± 0.0064; in test [1] (setting [5]), 0.00373 ± 0.0026; in test [2] it was below 0.0001.

As for UCCUGGAACUCGUUGCAUAGUAUUUAGUUA, the “pre-steady-state target cleavage rate” value in test [1] (setting [4]) was 0.154 ± 0.018; in test [1] (setting [5]), 0.00417 ± 0.0024; in test [2], below 0.0001; in test [3], 0.00531 ± 0.0017.

Consider UCCUGGAUCUGCUUGCAUAGUAUAUAGUUA, for which the “pre-steady-state target cleavage rate” value in test [1] (setting [4]) was found to be 0.191 ± 0.019; in test [1] (setting [5]), 0.00587 ± 0.0024; in test [2], 0.011 ± 0.0069; in test [3] it was 0.0643 ± 0.018.

In the case of UCCUGGAUCAGCUUGCAUAUUAUUUAGUUA, the “pre-steady-state target cleavage rate” value in test [1] (setting [4]) is 0.0736 ± 0.0095; in test [2] it was 0.00536 ± 0.0048; in test [3], 0.0367 ± 0.011.

Consider UCCUGGAAGAGCUUGCUUAGUAUUUAGUUA, for which the “pre-steady-state target cleavage rate” value is 0.204 ± 0.016 in test [1] (setting [4]), 0.0109 ± 0.0029 in test [1] (setting [5]), 0.00878 ± 0.005 in test [2] and 0.0135 ± 0.0043 in test [3].

Take UCCUGGUUACAGCUUGCAUAGUAUUUAGUUA: the “pre-steady-state target cleavage rate” value in test [1] (setting [4]) is 0.256 ± 0.025; in test [1] (setting [5]), 0.03 ± 0.0078; in test [2], 0.00968 ± 0.0057; in test [3], 0.0881 ± 0.021.

As to UCCUGGAUGAGCUUGCAUAGUAGUUAGUUA, the “pre-steady-state target cleavage rate” value in test [1] (setting [4]) came out at 0.158 ± 0.026; in test [2], 0.00517 ± 0.0042; in test [3] it was 0.00781 ± 0.0027.

Take UCCUGGAUGUCGAAGCAUAGUAUUUAGUCA: the “pre-steady-state target cleavage rate” value is 0.0245 ± 0.0057 in test [1] (setting [4]), 0.00315 ± 0.0019 in test [1] (setting [5]) and below 0.0001 in test [2].

For the sequence UCCUGGAACAGCUUGCAUAGUAUUAUGAAA, the figures for the “pre-steady-state target cleavage rate” value in test [1] (setting [4]), in test [2] and in test [3] were 0.0563 ± 0.02, below 0.0001 and 0.00336 ± 0.0021, respectively.

For the sequence UCCUGGAUGUCGUUGAAUAGUAUUUAGUUA, the “pre-steady-state target cleavage rate” value in test [1] (setting [4]) was 0.0817 ± 0.015; in test [1] (setting [5]), 0.0047 ± 0.0024; in test [2], below 0.0001.

For the sequence UCCUGGAUCAGCUUGCAUAGUAUGUAGUUA, the “pre-steady-state target cleavage rate” value in test [1] (setting [4]) stood at 0.202 ± 0.018; in test [1] (setting [5]), 0.00457 ± 0.0024; in test [2] it was 0.0179 ± 0.0092; in test [3], 0.0171 ± 0.0042.

Turning to UCCUGGAUGUCGAACCAUUCAAUUUAGUUA, the “pre-steady-state target cleavage rate” value in test [2] and in test [3] was below 0.0001 throughout.

For the sequence UCCUGCUACAGCAUCCAUAGUAUUUAGUUA, the “pre-steady-state target cleavage rate” value in test [1] (setting [4]) was 0.195 ± 0.047; in test [2], below 0.0001; in test [3] it was 0.00233 ± 0.0017.

As to UCCUGGAUGUCGAUGCAUCGUAUUUAGUUA, the “pre-steady-state target cleavage rate” value is 0.0238 ± 0.0073 in test [1] (setting [4]), 0.00865 ± 0.0025 in test [1] (setting [5]) and below 0.0001 in test [2].

Consider UCCUCCUACAGCUUGCAUAGUAUUGUAGUUA, for which the results for the “pre-steady-state target cleavage rate” value in test [1] (setting [4]), in test [2] and in test [3] were 0.166 ± 0.045, below 0.0001 and 0.0032 ± 0.0012, respectively.

Turning to UCCUCCUACAGCUUGGAUACUAUUUAGUUA, the results for the “pre-steady-state target cleavage rate” value in test [1] (setting [4]), in test [2] and in test [3] were 0.0539 ± 0.0095, 0.00497 ± 0.0037 and 0.0118 ± 0.0031, respectively.

For the sequence UCCUGGAUGUCGAAGGAUAGUAUUAAGUUA, the “pre-steady-state target cleavage rate” value in test [2] and in test [3] was below 0.0001 each time.

Take UCCUCCUACAGCUUGCAUAGGAUUUAGUUA: the “pre-steady-state target cleavage rate” value in test [1] (setting [4]) was 0.0118 ± 0.0044; in test [2], 0.00638 ± 0.0035; in test [3], 0.0113 ± 0.0028.

With UCCUGGUUCUGCUUGCAUAGUAUUUAGUUA, the “pre-steady-state target cleavage rate” value in test [1] (setting [4]) came to 0.186 ± 0.024; in test [1] (setting [5]), 0.00814 ± 0.0033; in test [2], 0.00563 ± 0.0047; in test [3], 0.0355 ± 0.011.

Consider UCCUGGAUGAGCUUGCAUAGUAUGUAGUUA, for which the “pre-steady-state target cleavage rate” value in test [1] (setting [4]) stood at 0.162 ± 0.033; in test [1] (setting [5]) it was 0.0043 ± 0.003; in test [2], 0.00616 ± 0.0049; in test [3] it was 0.0135 ± 0.0044.

Consider UCCUGGAACAGCUUGGAUUGUAUUUAGUUA, for which the “pre-steady-state target cleavage rate” value in test [1] (setting [4]) was 0.0767 ± 0.011; in test [1] (setting [5]) it was 0.00295 ± 0.0026; in test [2] it was below 0.0001.

Take UCCUGGUACAGCUUGCAUAGUAUUUAAGUUA: the “pre-steady-state target cleavage rate” value in test [1] (setting [4]) came to 0.22 ± 0.041; in test [1] (setting [5]), 0.0123 ± 0.0043; in test [2] it was 0.00555 ± 0.0052.

With UCCUGGAUGUCGAAGCAUAGUAUUUAGUGA, the “pre-steady-state target cleavage rate” value is 0.0495 ± 0.015 in test [1] (setting [4]), 0.00324 ± 0.0026 in test [1] (setting [5]) and below 0.0001 in test [2].

Consider UCCUGGAUGUGCUUGCGUAGUAUUUAGUUA, for which the entries for the “pre-steady-state target cleavage rate” value in test [1] (setting [4]), in test [1] (setting [5]) and in test [2] were 0.0451 ± 0.013, 0.0145 ± 0.0037 and 0.00427 ± 0.0042, respectively.

As to UCCUGGAUGAGCUUGCAUAGUAUUAUAGUUA, the “pre-steady-state target cleavage rate” value in test [1] (setting [4]) was determined as 0.185 ± 0.022; in test [1] (setting [5]), 0.00494 ± 0.0026; in test [2], 0.0249 ± 0.011; in test [3], 0.0159 ± 0.0056.

Turning to UCCUGGAUCAGCUUGCAUUGUAUAUAGUUA, the “pre-steady-state target cleavage rate” value was 0.183 ± 0.018 in test [1] (setting [4]), 0.00663 ± 0.0022 in test [1] (setting [5]) and below 0.0001 in test [2].

Consider UCCUGGAUGAGCUUGCAUAGUCUUUAGUUA, for which the “pre-steady-state target cleavage rate” value in test [2] was 0.0128 ± 0.0056; in test [3], 0.0107 ± 0.0033.

On to UCCUGGAUGUGCAUGCAUAGUAUUUAGAUA, for which the “pre-steady-state target cleavage rate” value is 0.146 ± 0.032 in test [1] (setting [4]), below 0.0001 in test [2] and 0.00317 ± 0.0024 in test [3].

Take UCCUGGAUCACGUUGCAUAGUAUUUAGAAA: the “pre-steady-state target cleavage rate” value in test [1] (setting [4]) is 0.128 ± 0.022; in test [1] (setting [5]), 0.00275 ± 0.0027; in test [2], below 0.0001; in test [3], 0.00652 ± 0.0044.

As to UCCUGGAUGUCGAACGUAUGUCUUUAGUUA, the “pre-steady-state target cleavage rate” value in test [2] and in test [3] was below 0.0001 throughout.

UCCUCGUACAGCUUGCAUAGAAUUUAGUUA: the “pre-steady-state target cleavage rate” value in test [1] (setting [4]) was 0.0473 ± 0.0079; in test [2], 0.00853 ± 0.0037; in test [3], 0.00771 ± 0.0018.

As for UCCUGGAUGUCGAUGCACAGUAUUUAGUUA, the “pre-steady-state target cleavage rate” value was 0.0311 ± 0.0057 in test [1] (setting [4]), 0.00443 ± 0.0024 in test [1] (setting [5]) and below 0.0001 in test [2].

With UCCUGGAUGUCGAACGUUAGUAUCUAGUUA, the “pre-steady-state target cleavage rate” value in test [2] and in test [3] was below 0.0001 throughout.

With UCCUGGUACAGCUUGCAUAGUAAAAAGUAA, the “pre-steady-state target cleavage rate” value in test [1] (setting [4]) is 0.031 ± 0.013.

With UCCUGCUACAGCUUGCAAUGUAUUUACAAA, in test [1] (setting [4]), the “pre-steady-state target cleavage rate” value amounted to 0.0477 ± 0.014.

These data come from the supplement of paper PMC10338343.
